Most compounds without a hit are left out; they make up all but 5.4% or so of the library.
FXN GAA850 act – increases GAA850 frataxin promoter reporter activity; activation, % at 6 µM; HEK293 lucGAA850 FXN promoter luciferase reporter, 24 h; percent of 10 µM SAHA response; AID 540364; 360,000 tested, 0.56% active;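 active means activation above the average of all compounds screened plus 3 SD, cutoff fixed separately per campaign, cut at about 7.5% in these data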
AHR activator – human AHR activation | 320,000 tested, 2.5% active | AHR-responsive luciferase reporter cells, luminescence | AID 2796 | P35869 | activation, % at 5 µM; in the data active means activation above about 47%
HSF-1 act – increases HSF-1 driven luciferase reporter signal; 300,000 tested, 1.7% active; NIH3T3-HGL HSF-1 luciferase reporter, MG132, 8 h; 100% = twice DMSO control signal; activation, % at 9 µM; AID 504408;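 active means mean replicate activation of at least 50% with a set share of replicates each reaching 50%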
HSF1 inh – HSF1 inhibition; NIH3T3-HGL HSE-luciferase, MG132-induced, luminescence 8 h; stronger effect = lower value; activity change, negative = inhibition, % at 7.5 µM (by protocol); 300,000 tested, 0.77% active; AID 2098;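 active means more than half of replicate wells show activity change below -50%, luminescence cut by over half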;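 further: luciferase reports HSF-1 transcriptional activity via heat shock element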
DAX1 inh – inhibits human nuclear receptor DAX1. P51843. HEK293 Gal4-DAX1 luciferase reporter, luminescence. inhibition, % at 6.75 µM. 340,000 tested, 0.99% active;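 active means inhibition above the mean over all tested compounds plus 3 SD, cut at about 4.2% in these data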;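 further: inhibition shows as a rise in luminescence from relieved DAX1 repression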
Target sequence (P51843 207-470 limits assumed): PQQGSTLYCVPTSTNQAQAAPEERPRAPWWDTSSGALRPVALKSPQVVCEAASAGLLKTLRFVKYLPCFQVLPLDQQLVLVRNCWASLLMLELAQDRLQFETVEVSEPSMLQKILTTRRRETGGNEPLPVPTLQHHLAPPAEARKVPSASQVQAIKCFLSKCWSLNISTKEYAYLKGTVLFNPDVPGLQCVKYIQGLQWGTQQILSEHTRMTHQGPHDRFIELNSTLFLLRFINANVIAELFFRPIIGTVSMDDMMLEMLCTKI
Hits are given with their value; . = inactive; / = no result shown.

SMILES	FXN GAA850 act	AHR activator	HSF-1 act	HSF1 inh	DAX1 inh
COc1ccc(NC(=O)c2cc3ccccc3o2)cc1OC	.	.	.	.	.
O=S1(=O)c2cccc3cccc(c23)N1CCBr	.	.	.	.	.
CN(C)CC1C2CCC(C2)C1O (centres undefined)	.	/	/	/	.
CCC(C)(C)n1nnnc1C(c1ccccc1F)N1CCN(C(=O)c2ccco2)CC1 (centres undefined)	.	.	.	.	.
O=C(c1ccc(-c2cc(Cl)ccc2Cl)o1)N1CCOCC1	.	.	.	.	.
CCOC(=O)N1CCN(c2nc(C)c3c(n2)CCCC3=O)CC1	.	.	.	-70	.
C=CCn1c(SCC(=O)NC2CCCC2)nc2scc(-c3ccco3)c2c1=O	.	.	61	.	.
O=C(CCCc1ccccc1)c1ccc2c(c1)OCCO2	.	.	.	-89.1	.
CCCOc1ccc(-c2nc(OC)c3ccccc3n2)cc1	.	77.1	.	.	.
CSc1ncccc1C(=O)OCC(=O)NC(C)C	.	.	.	.	.
CCC(C)NC(=O)C(Sc1ccccc1)c1ccccc1 (centres undefined)	.	.	.	.	.
CN(CC(=O)Nc1cccc(Cl)c1)S(=O)(=O)c1ccc2c(c1)n(C)c(=O)c(=O)n2C	.	.	.	.	.
CCCc1cc(=O)oc2c3c(cc(OCC(=O)N4CCC(C(=O)O)CC4)c12)OC(C)(C)CC3	.	/	/	/	/
COCCNc1nc(NCCN2CCNC2=O)c2sc(-c3ccccc3)cc2n1	.	/	/	/	/
O=C(Nc1ccc(-n2ccnc2P(=O)(O)c2ccccc2)cc1)c1ccccc1Cl	.	.	.	-55	.
Cc1ccc(S(=O)(=O)NCC(c2ccccc2)N2CCN(c3ccc(F)cc3)CC2)cc1 (centres undefined)	.	/	54	.	.
O=C(NCC(=O)N1CCOCC1)c1ccc(Br)o1	.	.	.	.	.
Cc1ccc(SCC(=O)N/N=C/c2ccco2)cc1	.	.	59	.	.
CCCNC(=O)c1cc(Cl)c(NC(=O)C2=CSCCO2)cc1OC	.	.	.	.	.
Cc1ccccc1N(CC(=O)N1CCN(Cc2ccccc2)CC1)S(C)(=O)=O	.	/	/	/	.
CCC(=O)n1nc(-c2cccnc2)nc1NCc1cccs1	.	.	.	-91	.
N#CCCN1CCN(S(=O)(=O)c2ccc(S(=O)(=O)N3CCOCC3)cc2)CC1	.	.	.	.	.
CCCCn1c(N)c(N(CCOC)C(=O)c2cc(-c3ccncc3)nc3ccccc23)c(=O)[nH]c1=O	.	.	.	.	.
COc1ccc(Br)cc1/C=C/C(=O)Nc1ccc2ccccc2c1	.	50	.	.	.
COCCNC(=O)/C(C#N)=C/C=C/c1ccccc1[N+](=O)[O-]	.	.	.	.	.
SMILES	FXN GAA850 act	AHR activator	HSF-1 act	HSF1 inh	DAX1 inh
O=C(Nc1cccc2ccccc12)OCc1cncs1	.	57	.	.	.
CCOC(=O)C1=CN(Cc2ccc(OC)cc2)C=C(C(=O)OCC)C1c1cccs1	.	.	51.1	.	.
Cc1ccccc1-c1nn(-c2ccc(F)cc2F)cc1CNCCCN(C)C	.	.	.	.	.
CCC(=O)NC(c1ccc(OC)cc1)c1cc(Cl)c2cccnc2c1O (centres undefined)	.	.	.	-64.5	.
CC(C)(C)OC(=O)N[C@@H](Cc1ccccc1)c1nnc(SCC(=O)c2ccc(Cl)cc2)o1	.	.	55	.	.
COC(C)(C)[C@H](O)COc1c2ccoc2cc2oc(=O)ccc12	.	57.2	.	.	.
O=C(NNC(=O)c1ccc(Cl)nc1)c1ccncc1	.	.	/	/	.
Nc1c(Cl)cc(Cl)cc1C(=O)OCC(=O)N1CCOCC1	.	.	.	.	.
O=C(COC(=O)Cc1ccsc1)Nc1ccc(Cl)cn1	.	.	/	/	.
CS/C(N)=N/N=C/c1cc(Br)cc(Br)c1O	.	66	.	.	.
Cc1ccc(C)c(S(=O)(=O)N2CCN(Cc3cc4c(cc3O)OCO4)CC2)c1	.	.	/	/	.
CN1CCN(CC(=O)n2c3c(c4ccccc42)CCCC3)CC1	.	.	.	-64	.
CCN(CC)C(=O)Cn1cc(C(=O)C(=O)N2CCCc3ccccc32)c2ccccc21	.	70	/	/	.
Oc1ccccc1-c1nc2c3ccccc3c3ccccc3c2[nH]1	.	53	.	.	.
CCC(=O)NC(c1ccco1)c1cc(Cl)c2cccnc2c1O (centres undefined)	.	.	.	-72.4	.
CSCc1ccc(C(=O)Nc2ccc(C(N)=O)cc2)cc1	.	.	55	.	.
O=C(NCCc1csc(-c2cccnc2)n1)c1ccccc1	.	.	.	.	.
Cn1c(SCC(=O)NC2CCCCCC2)nnc1-c1ccco1	.	.	.	.	.
O=C(NCCc1csc(-c2cccnc2)n1)c1cccc2ccccc12	.	57.1	.	.	.
COc1cc2ccccc2cc1C(=O)Nc1nccs1	.	57	.	.	.
CC(=O)Nc1ccc(-c2cc3ccccc3o2)cc1	.	.	.	.	4.5
O=c1[nH]c(=O)n(Cc2ccc(Oc3ccccc3)cc2)cc1Br	.	.	.	.	.
CC(C)(C)C(=O)/C=C/c1ccc(Oc2ccccc2)cc1	.	/	.	-58.9	.
COc1cccc(C(=O)NC(=S)Nc2ccccc2N2CCCC2)c1	.	48.5	.	.	.
Cc1cc(C(=O)Cn2cncn2)c(C)n1CCc1ccc(F)cc1	.	60	.	.	.
SMILES	FXN GAA850 act	AHR activator	HSF-1 act	HSF1 inh	DAX1 inh
COc1cccc(-c2nc(-c3ccncc3)no2)c1	.	.	.	.	.
Cc1oncc1C(=O)Nc1ccc(C(F)(F)F)cc1	.	67.4	.	.	.
CC(=O)N1CCN(c2ccc(NC(=O)c3ccccc3)cc2)CC1	.	.	.	.	5.8
CC(O)C1CCC2C3CC[C@H]4CC(O)CCC4(C)C3CC3(OCCO3)C12C (some centres undefined)	.	.	.	.	.
COc1ccc2nc(Cl)c(C#N)cc2c1	.	.	.	-65	.
COc1ccc(/C=N/NC(=O)Cc2cc(OC)c(OC)cc2[N+](=O)[O-])cc1	.	.	.	.	.
COc1ccc2c(c1)CC/C2=N\OC(=O)c1ccccc1C	.	.	61	.	.
